Results published in PubChem BioAssay (NCI).
About 79,000 compounds went through this panel and 15% of them were active in at least one assay; those are over-represented in the sample as a whole. Unmarked numbers belong to inactive results. Active and inactive are the calls of the source. Rule as the data show it: active = growth inhibition above about 70%; inactive = the rest.

Legend:
[1] = NCI Yeast Anticancer Drug Screen. Data for the rad50 strain (AID 155);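 also: 0% = growth of vehicle-only cultures of the same strain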; conditions: S. cerevisiae rad50 strain growth inhibition, stronger effect = higher value
Outline: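 Inhibition values express reduced yeast growth in compound-treated cultures relative to vehicle-treated controls.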

[2] = NCI Yeast Anticancer Drug Screen. Data for the mec2-1 strain (AID 157); conditions: S. cerevisiae mec2-1 strain, stronger effect = higher value
Outline: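 Compounds were applied to mec2-1 yeast cells. Their growth was then compared with that of vehicle-treated cultures to give growth inhibition.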

[3] = NCI Yeast Anticancer Drug Screen. Data for the sgs1 mgt1 strain (AID 161);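 also: 0% = growth of cultures given vehicle only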; conditions: S. cerevisiae sgs1 mgt1 strain, stronger effect = higher value
Outline: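 Compounds are added to genetically altered yeast, and growth is compared with cultures given vehicle alone to give percent inhibition.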

[4] = NCI Yeast Anticancer Drug Screen. Data for the cln2 rad14 strain (AID 165);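 also: 0% = growth equal to vehicle treated cultures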; conditions: S. cerevisiae cln2 rad14 strain, stronger effect = higher value
Outline: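 Strain: cln2 rad14 yeast, altered in cell cycle control and DNA damage repair. Read-out: growth inhibition vs vehicle.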

[5] = NCI Yeast Anticancer Drug Screen. Data for the bub3 strain (AID 167); conditions: S. cerevisiae bub3 mutant strain, stronger effect = higher value
Outline: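 Steps: expose the mutant yeast strain to compound; grow alongside vehicle-treated cultures; measure growth; express inhibition against the vehicle cultures.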

[6] = NCI Yeast Anticancer Drug Screen. Data for the mlh1 rad18 strain (AID 175); conditions: S. cerevisiae mlh1 rad18 strain growth inhibition, stronger effect = higher value
Outline: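 A repair-deficient yeast strain is exposed to test compound, and growth is scored relative to vehicle-treated controls.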

[7] = at 5.0 µM (retest, dose inferred, filed as 0.5)
[8] = at 50.0 µM (retest, dose inferred, filed as 5.0)

Compound | growth inhibition [1, 7] | growth inhibition [1, 8] | growth inhibition ([1]; at 50.0 µM) | growth inhibition [2, 7] | growth inhibition [2, 8] | growth inhibition ([2]; at 50.0 µM) | growth inhibition [3, 7] | growth inhibition [3, 8] | growth inhibition ([3]; at 50.0 µM) | growth inhibition [4, 7] | growth inhibition [4, 8] | growth inhibition ([4]; at 50.0 µM) | growth inhibition [5, 7] | growth inhibition [5, 8] | growth inhibition ([5]; at 50.0 µM) | growth inhibition [6, 7] | growth inhibition [6, 8] | growth inhibition ([6]; at 50.0 µM)
CC1=C(C(=O)OCCc2ccc([N+](=O)[O-])cc2)C(c2ccccc2[N+](=O)[O-])C(C(=O)OC(C)C)=C(C)N1 (stereo not given) | 12% | 93% (active) | 69.6% | 13% | 94% (active) | 74.3% (active) | 1% | 87% (active) | 75.7% (active) | 0% | 80% (active) | 68.4% | 4% | 89% (active) | 74.6% (active) | 10% | 94% (active) | 68%
O=[N+]([O-])c1ccc(NC(=S)N/N=C(\c2ccccc2)c2ccccn2)cc1 | 8% | 73% (active) | 63.1% | -32% | 79% (active) | 66.2% | -19% | 87% (active) | 79.5% (active) | 19% | 75% (active) | 72.1% (active) | -5% | 82% (active) | 80.8% (active) | 11% | 89% (active) | 79.8% (active)
ClCc1ccccc1Cc1ccccc1 | 18% | 82% (active) | 98.6% (active) | 21% | 63% | 95.2% (active) | 27% | 83% (active) | 97.8% (active) | -1% | 35% | 94.5% (active) | -5% | 58% | 97.6% (active) | 35% | 85% (active) | 98% (active)
CSC(=S)N/N=C(/C)CC(C)C | 25% | 94% (active) | 57.1% | 14% | 94% (active) | 93% (active) | 10% | 92% (active) | 45.8% | -5% | 88% (active) | 66.8% | 24% | 95% (active) | 95.8% (active) | 16% | 95% (active) | 54%
CCCOC(=O)CCCC(=O)N(CC)CC | 1% | -10% | 10.7% | 0% | 1% | -7.7% | 0% | -9% | -25.1% | -5% | 0% | 71.5% (active) | -4% | -3% | -0.6% | -5% | -11% | 19.5%
